Measured values taken from PubChem BioAssay (NCATS).
A number with no mark means an inactive call. Calls come from the whole dose curve; as a rule, active = well fitted curve in the direction sought with a large enough effect; inactive = no such curve, though single readings can be large or run the other way.

Each molecule was assayed against Alpha-galactosidase (Coffea arabica) (UniProt Q42656) (assay: Counterscreen for Glucocerebrosidase Inhibitors: qHTS Assay for Coffee Bean alpha-Galactosidase at pH 5.9 (AID 998;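 note: plate controls were uninhibited enzyme for no effect and no-enzyme basal signal for full effect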)). Conditions: coffee bean alpha-galactosidase enzyme assay; series mostly up to 76.9 µM; activity, negative = inhibition: at the top concentration.
Chain of Alpha-galactosidase (Coffea arabica) (Q42656 whole entry, looked up): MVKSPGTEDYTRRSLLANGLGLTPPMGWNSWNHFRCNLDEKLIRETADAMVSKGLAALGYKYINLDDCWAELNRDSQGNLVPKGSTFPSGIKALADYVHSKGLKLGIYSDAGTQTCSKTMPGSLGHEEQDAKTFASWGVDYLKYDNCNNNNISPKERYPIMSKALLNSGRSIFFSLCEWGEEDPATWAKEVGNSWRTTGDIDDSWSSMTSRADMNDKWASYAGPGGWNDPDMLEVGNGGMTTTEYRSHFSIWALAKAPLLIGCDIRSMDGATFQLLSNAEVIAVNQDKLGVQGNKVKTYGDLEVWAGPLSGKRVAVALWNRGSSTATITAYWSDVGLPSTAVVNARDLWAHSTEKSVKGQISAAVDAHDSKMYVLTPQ
Outline: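 Green coffee bean enzyme (2 nM) with 4-methylumbelliferyl alpha-D-galactopyranoside (80 uM) in 50 mM citric acid, 0.005% Tween-20, pH 5.9, 20 min at room temperature; compounds 0.7 nM–77 uM. Stopped at pH 10, fluorescence Ex365/Em440; Hill-fit AC50.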

Row | SMILES | activity, negative = inhibition
1 | O=C(Nc1ccc([N+](=O)[O-])cc1Cl)c1cc(Cl)ccc1O | -5.26%
2 | O=C(O)CP(=O)(O)O | -2.64%
3 | C[C@]12CCC(=O)C=C1CC[C@@H]1[C@@H]2[C@@H](O)C[C@@]2(C)[C@H]1CC[C@]2(O)C(=O)CO | 1.34%
4 | O=C1NCN(c2ccccc2)C12CCN(CCCC(c1ccc(F)cc1)c1ccc(F)cc1)CC2 | -10.9%
5 | c1cnc(N2CCN(Cc3ccc4c(c3)OCO4)CC2)nc1 | -2.81%
6 | CCCC(C(=O)OCCN(CC)CC)(c1ccccc1)c1ccccc1 | -6.57%
7 | COc1cc(C(=O)OCCCN2CCCN(CCCOC(=O)c3cc(OC)c(OC)c(OC)c3)CC2)cc(OC)c1OC | -2.42%
8 | OCc1cc(C(O)CNCCCCCCOCCCCc2ccccc2)ccc1O (stereo not drawn) | 0.49%
9 | Brc1c(NC2=NCCN2)ccc2nccnc12 | -6.1%
10 | CN(C(=O)CCCOc1ccc2[nH]c(=O)ccc2c1)C1CCCCC1 | 1.34%
11 | CCN(CC)CC(=O)Nc1c(C)cccc1C | 0.685%
12 | O=C(c1ccc(F)cc1)C1CCN(CCn2c(=O)[nH]c3ccccc3c2=O)CC1 | -4.12%
13 | COCC(=O)O[C@]1(CCN(C)CCCc2nc3ccccc3[nH]2)CCc2cc(F)ccc2[C@@H]1C(C)C | -6.98%
14 | c1cc(CN2CCCCC2)cc(OCCCNc2nc3ccccc3s2)c1 | -8.21%
15 | COc1nc(C)nc(Cl)c1NC1=NCCN1 | 1.72%
16 | NC(N)=NCCC[C@H](N)C(=O)O | -1.37%
17 | CCCCC1C(=O)N(c2ccccc2)N(c2ccccc2)C1=O | -3.3%
18 | CCCCNc1ccc(C(=O)OCCN(C)C)cc1 | -0.178%
